The source made the active and inactive calls.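 The calls were made as follows: active = compounds whose GFP signal falls below 65% of the DMSO control level; inconclusive = fewer than 70 yeast cells counted in the well; inactive = the rest.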
Test: TOR branch reporter RPL19A-GFP response – cell-based, S. cerevisiae, third cherry pick, flow cytometry, confirmation (AID 504336);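 also: median GFP fluorescence of all gated yeast cells by flow cytometry; ratio of well median fluorescence to plate mean of DMSO wells with DMSO = 100%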
Conditions: S. cerevisiae RPL19A-GFP strain, 3 h, at 10 µM, active compounds read low

GFP response relative to DMSO, inactive:
C/C(=N\NC(=O)c1ccccc1)c1ccccc1F 98.3%
Nc1cccc2c1C(=O)c1ccc(Cl)cc1C2=O 102%
CNc1nc(N)c([N+](=O)[O-])c(Nc2ccccc2OC)n1 103%
CNc1nc(C)c([N+](=O)[O-])c(Nc2ccc(OC)cc2)n1 102%
CC1=NNC(=O)/C1=C\c1cn(-c2ccccc2)nc1-c1ccc(F)cc1 89.7%
COc1ccc(Nc2nc(NN)nc(C)c2[N+](=O)[O-])cc1 99.3%
COc1ccc(OC)c(Nc2nc(NCCC(C)C)nc(N)c2[N+](=O)[O-])c1 103%
O=C(N/N=C/c1ccccc1)c1cccc2ccccc12 98.3%
Oc1c(I)cc(Cl)c2cccnc12 86%
COc1cccc(NC(=O)CC(C)=O)c1 99.1%
O=c1cc(C(F)(F)F)[nH]c2c(OC(F)(F)F)cccc12 101%
CCCC(=O)Nn1cnc2c(c1=O)C1(CCCC1)Cc1ccccc1-2 102%
O=C(N/N=C/c1ccccc1O)c1cccc2ccccc12 97%
CSc1nc(S(C)(=O)=O)nc2[nH]c(=O)[nH]c12 100%
Cn1c(=O)c2c(n3cnnc13)-c1ccccc1CC21CCCC1 102%
OCc1ccnc2c(O)cccc12 99.1%
NC(=O)c1ccnc2c(O)cccc12 98.8%
Oc1c(Cl)cc(Cl)c2cccnc12 81.6%
Cc1nc(Nc2ccc(Br)cc2Br)c([N+](=O)[O-])c(=O)[nH]1 100%
COc1ccccc1-c1cc(C(F)(F)F)nc(S(=O)(=O)CCCC(=O)O)n1 102%
Cc1cccc(Nc2cc(=O)[nH]c(=O)[nH]2)c1C 98.5%
FC(F)Oc1cccc2cccnc12 95.4%
COc1cccc(OCc2cc(C(=O)N3CCN(C)C(c4ccccc4)C3)no2)c1 (centres undefined) 96.5%
Nc1ncnc(Nc2cc(Cl)cc(Cl)c2)c1[N+](=O)[O-] 102%
O=C(N/N=C/c1ccccc1F)c1cccc2ccccc12 100%
COC(=O)COc1c(Cl)cc(Cl)c2ccc(C)nc12 105%
CCC(=O)Nn1cnc2c(c1=O)C1(CCCCC1)Cc1ccccc1-2 103%
C/C(=N\NC(=O)c1cccc2ccccc12)c1cccnc1 98.3%
Cc1cc(C)c(NC(=O)CC(=O)c2ccccc2)c(Cl)c1 97.8%
O=C1c2ccccc2C(=O)c2c1cccc2N(CCO)CCO 99.8%
O=C(Nc1cccc2ccccc12)ON=C1CCCCC1 101%
CCc1sc(C(=O)Nc2nc(-c3ccccn3)cs2)cc1C 101%
Cn1c(NCCCO)nc2c(c1=O)C1(CCCCC1)Cc1ccccc1-2 102%
CSc1ccccc1OCc1cc(C(=O)N2CCN(C)C(c3ccccc3)C2)no1 (centres undefined) 101%
O=C(Nc1ccc(-c2nc3ccccc3o2)cc1)c1cccnc1 101%
CCOC(=O)CS(=O)(=O)c1nc(-c2ccccc2)cc(C(F)(F)F)n1 93.1%
CNc1nc(N)c([N+](=O)[O-])c(Nc2cccc(Cl)c2)n1 94.1%
COCCCNc1nc(N)c([N+](=O)[O-])c(Nc2ccccc2OC)n1 99.1%
Cc1cccc(N/C=C/C(=O)c2ccc(Cl)cc2)c1 99.6%

From PubChem BioAssay AID504336 (NMMLSC, 2011)
